These results are taken from PubChem BioAssay (NCATS).

Assay [1] concerns the target DNA repair nuclease/redox regulator APEX1 (Homo sapiens) (UniProt P27695). Nature of the assay: qHTS Validation Assay for Inhibitors of the Human Apurinic/apyrimidinic Endonuclease 1 (APE1) (AID 1705;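 note: TAMRA fluorescence gain over two minutes as APE1 cuts a quenched THF abasic duplex; series mostly up to about 57 µM; % is set by controls: 0 for no effect and ±100 for the full control effect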). A digest of the protocol: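 Endonuclease activity of human APE1 is followed as dequenching when the enzyme incises a tetrahydrofuran abasic site in a short duplex labelled 5'-TAMRA/3'-BHQ-2 (50 nM final), after 15 min enzyme–compound preincubation at room temperature.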
(qHTS replaces the single test concentration by a dilution series.)

Assay [2] can be described thus: Counterscreen for APE1 Inhibitors: Fluorescent Dye Displacement Validation Assay (AID 1707).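 Note: plate controls were ThO with dsDNA and no compound for no effect and ThO without dsDNA for full effect.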 A digest of the protocol: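 ThO 250 nM + dsDNA 50 nM (THF abasic site, 5'-TAMRA), Tris-HCl pH7.5/50mM NaCl/2 mM MgCl2/0.01% Tween-20; compounds pin-transferred; ex 480/em 540 nm endpoint. Neutral = no compound; no-DNA ThO wells = negative control.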
On the technique in general: Counterscreens check selectivity or assay interference.

A short description of assay [3]: qHTS for differential inhibitors of proliferation of Plasmodium falciparum line GB4 (AID 1816).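 Note: potency is the fitted concentration of half-maximal effect; parasite growth measured after 72 h incubation.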 The following applies: Potency: Plasmodium falciparum GB4 proliferation inhibition.
Assay [4] can be described thus: qHTS for differential inhibitors of proliferation of Plasmodium falciparum line 3D7 (AID 1876). Note: potency is the fitted concentration of half-maximal effect.
The nature of assay [5]: qHTS for differential inhibitors of proliferation of Plasmodium falciparum line Dd2 (AID 1882). Note: nearly all actives have a fitted effect of over 65% in size. Note: potency is the fitted concentration of half-maximal effect. The following applies: Potency: Plasmodium falciparum Dd2 proliferation inhibition. Summed up:
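SYBR Green I DNA fluorescence read-out, ex 485/em 535 nm. Signals were normalized to 0.29 uM artemisinin and DMSO wells, then corrected using vehicle-only plates flanking each stack. Parasite growth ran 72 h in erythrocytes before lysis.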

Assay [6] is described as follows: qHTS for differential inhibitors of proliferation of Plasmodium falciparum line W2 (AID 1883).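 Note: potency is the fitted concentration of half-maximal effect; parasites grown with compound for 72 h before lysis and staining.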 The settings on record: Potency: Plasmodium falciparum W2 proliferation inhibition.
Assay [7] in a line: qHTS for differential inhibitors of proliferation of Plasmodium falciparum line HB3 (AID 1886).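 Note: potency is the fitted concentration of half-maximal effect; parasites grown with compound for 72 h before SYBR Green readout.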 The following applies: Potency: Plasmodium falciparum HB3 proliferation inhibition.
In assay [8] the target is ATP-dependent DNA helicase Q1 (Homo sapiens) (UniProt P46063). Kind of assay: qHTS Validation Assay for Inhibitors of RecQ-Like Dna Helicase 1 (RECQ1) (AID 2353).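 Note: plate controls were DMSO vehicle for no effect and enzyme-free control for full effect.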 A digest of the protocol:
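50 nM RECQ1T1 preincubated 15 min with compound in Tris pH 8.0 buffer with MgCl2, DTT, Tween-20 and 2.5 ug/ml poly(dI-dC); started with 200 nM TAMRA/BHQ-2 forked duplex and 2 mM ATP. Unwinding read as fluorescence (525/598 nm), two reads 2 h apart.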

Assay [9] is described as follows: Validation screen for small molecules that induce DNA re-replication in MCF 10A normal breast cells (AID 463097). Note: 0% is about no effect; nearly all actives have a fitted effect of over 60% in size. Summed up: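 DNA re-replication was detected as a rise in nuclei with elevated Hoechst fluorescence after a 48 hr compound exposure of MCF 10A cells at 37 C.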
The nature of assay [10]: Quantitative high throughput screen for delayed death inhibitors of the malarial parasite plastid, 96 hour incubation (AID 488745). Note: potency is the fitted concentration of half-maximal effect; nearly all actives have a fitted effect of over 70% in size. A digest of the protocol:
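Growth of reporter-bearing P. falciparum in red cells is measured after 96 h with compound, covering two erythrocytic cycles. Luminescence from the integrated luciferase serves as the growth signal.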

Assay [11] addresses M-phase phosphoprotein 8 (Homo sapiens) (UniProt Q99549). Nature of the assay: qHTS Validation Assay for Inhibitors for MPP8 Chromodomain Interactions with Methylated Histone Tails (AID 488949). Note: nearly all actives have a fitted effect of over 55% in size. Note: potency is the fitted concentration of half-maximal effect. Summed up:
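Disruption of the preformed MPP8–trimethyl-H3K9 peptide complex (both 50 nM, 30 min, RT) is measured after 30 min compound exposure, using AlphaScreen proximity beads; aurintricarboxylic acid titration serves as plate control.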

Assay [12] deals with Transient receptor potential cation channel subfamily V member 1 (Homo sapiens) (UniProt Q8NER1). Kind of assay: HTS Assay for Compounds that Act as Enhancers of the Vanilloid Receptor 1 (AID 488979). Note: 0% is about no effect. Summed up: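 Calcium influx kinetics via Fluo-8 (480/520 nm) in TRPV1-expressing cells, 2000/well cultured overnight at 35.5C. Compound-alone read 3 min (agonist phase), followed by EC20 capsaicin challenge for 2 min (enhancer phase).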

In assay [13] the target is Thyrotropin receptor (Homo sapiens) (UniProt P16473). Kind of assay: qHTS Assay for Antagonists of the Thyroid Stimulating Hormone Receptor (AID 488980). Note: series mostly up to about 58 µM; 0% is about no effect. A digest of the protocol: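 Cells expressing human TSHR (HEK293) are dispensed in HBSS/HEPES containing 70 uM RO 20-1724, compound is added, then TSH at EC80 (4 nM final). Antibody in lysis buffer follows, 30 minutes at room temperature before HTRF detection.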

In assay [14] the target is Thyrotropin-releasing hormone receptor (Homo sapiens) (UniProt P34981). Kind of assay: qHTS for Small Molecule Agonists and Allosteric Enhancers of Human TRH Receptor: Validation Screen for Agonists (AID 493127;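 active = calcium activation more than 3 SD above the typical response in the agonist read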;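 note: intracellular calcium rise by fluo-8 fluorescence before TRH EC20 addition; 0% is about no effect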). The settings on record: TRH receptor agonist cell assay; at 2 µM; stronger effect = higher value. Summed up:
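Gq-coupled calcium mobilization in TRHR cells after compound addition, monitored kinetically with fluo-8 dye on an FDSS reader.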

Assay [15] has as its target Galactokinase (Homo sapiens) (UniProt P51570). Kind of assay: qHTS Validation Assay for Inhibitors of Human Galactokinase (GALK) (AID 493189). Note: 0% is about no effect. A digest of the protocol:
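Compounds were pin-transferred into ATP buffer, then GALK-galactose mix was added (final 5 nM enzyme, 100 uM galactose, 35 uM ATP). After 1 h at room temperature, remaining ATP was measured luminescently.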

The target in assay [16] is Voltage-gated inwardly rectifying potassium channel KCNH2 (Homo sapiens) (UniProt Q12809). Nature of the assay: qHTS Assay for Small Molecule Inhibitors of the Human hERG Channel Activity (AID 588834).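 Note: lower thallium flux fluorescence means stronger hERG block; nearly all actives have a fitted effect of over 50% in size.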 Note: potency is the fitted concentration of half-maximal effect. A digest of the protocol:
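Measured: FluxOR fluorescence after thallium stimulation in U2OS cells transduced with hERG by baculovirus. Compounds pre-incubated around 10 min; medium Opti-MEM with 2% FCS. AC50 from Hill equation.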

Assay [17] addresses Cytochrome P450 2D6 (Homo sapiens) (UniProt P10635). Kind of assay: qHTS Assay for Inhibitors and Substrates of Cytochrome P450 2D6 (AID 891). Note: nearly all actives have a fitted effect of over 60% in size. Note: potency is the fitted concentration of half-maximal effect. Summed up: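 Human CYP2D6 (5 nM) with 30 uM Luciferin-ME EGE (at Km) in 100 mM KPO4, compound preincubated 10 min, then NADPH regeneration system for 60 min at room temperature. Luciferin read by luminescence; normalized to 1.43 uM quinidine.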

Assay [18] deals with Rap guanine nucleotide exchange factor 3 (Homo sapiens) (UniProt O95398). Nature of the assay: Confirmatory qHTS for agonist of cAMP-regulated guanine nucleotide exchange factor 3 (EPAC1) (AID 1645881).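 Note: EPAC1 catalysed release of BODIPY-GDP from Rap1B seen as fluorescence loss; 100% = effect of cAMP agonist control; nearly all actives have a fitted effect of over 75% in size.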
In assay [19] the target is Rap guanine nucleotide exchange factor 4 (Homo sapiens) (UniProt Q8WZA2). Nature of the assay: Confirmatory qHTS for agonist of cAMP-regulated guanine nucleotide exchange factor 4 (EPAC2) (AID 1645884).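 Note: nucleotide exchange releases bodipy-GDP from Rap1 and this lowers its fluorescence; % is set by controls: 0 for no effect and ±100 for the full control effect; nearly all actives have a fitted effect of over 65% in size.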
Assay [20] has as its target Ferritin light chain (Equus caballus) (UniProt P02791). Kind of assay: qHTS Validation Assay for Identification of Novel General Anesthetics (AID 2323). Note: series mostly up to about 77 µM; % is set by controls: 0 for no effect and ±100 for the full control effect. A digest of the protocol: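 Apoferritin from horse spleen (10 uM) was mixed with 1-aminoanthracene at 50% saturation in PBS, then compounds were added. After 10 min at room temperature, fluorescence was read (ex 380 nm, em 535 nm) and normalized to free-probe and complex controls.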

Structures are written as SMILES. Values without a mark were called inactive. Records with an inconclusive call do not appear. Active and inactive are the calls of the source. Unless noted, calls come from the whole dose curve; as a rule, active = well fitted curve in the direction sought with a large enough effect; inconclusive = small, poorly fitted or top-dose-only effect, or another doubt; inactive = no such curve, though single readings can be large; an effect the other way counts as inactive or inconclusive.

Sequence of M-phase phosphoprotein 8 (Homo sapiens) (Q99549 whole entry, looked up): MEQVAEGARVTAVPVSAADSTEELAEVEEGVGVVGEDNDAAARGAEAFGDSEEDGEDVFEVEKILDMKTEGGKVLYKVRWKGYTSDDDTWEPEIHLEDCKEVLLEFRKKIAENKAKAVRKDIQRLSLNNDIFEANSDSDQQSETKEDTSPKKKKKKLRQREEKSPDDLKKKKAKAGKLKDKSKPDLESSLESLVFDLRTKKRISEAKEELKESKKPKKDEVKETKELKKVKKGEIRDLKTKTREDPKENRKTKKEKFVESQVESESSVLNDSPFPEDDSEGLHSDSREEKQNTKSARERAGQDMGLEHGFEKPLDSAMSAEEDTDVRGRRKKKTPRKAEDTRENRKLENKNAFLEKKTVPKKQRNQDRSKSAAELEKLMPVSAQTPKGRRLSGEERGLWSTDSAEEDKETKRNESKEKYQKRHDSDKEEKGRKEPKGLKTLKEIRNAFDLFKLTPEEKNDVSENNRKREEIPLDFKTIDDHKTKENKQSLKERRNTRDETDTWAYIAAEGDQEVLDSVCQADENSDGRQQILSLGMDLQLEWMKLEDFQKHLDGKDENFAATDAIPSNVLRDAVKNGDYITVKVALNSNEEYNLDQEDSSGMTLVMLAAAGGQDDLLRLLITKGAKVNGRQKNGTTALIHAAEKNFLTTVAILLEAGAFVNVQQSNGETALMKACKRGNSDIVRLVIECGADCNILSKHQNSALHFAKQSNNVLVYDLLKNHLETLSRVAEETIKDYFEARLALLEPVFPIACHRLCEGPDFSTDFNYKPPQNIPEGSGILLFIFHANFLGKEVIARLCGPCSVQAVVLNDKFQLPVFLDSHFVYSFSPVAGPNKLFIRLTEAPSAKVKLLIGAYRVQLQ
Sequence of Transient receptor potential cation channel subfamily V member 1 (Homo sapiens) (Q8NER1 whole entry, looked up): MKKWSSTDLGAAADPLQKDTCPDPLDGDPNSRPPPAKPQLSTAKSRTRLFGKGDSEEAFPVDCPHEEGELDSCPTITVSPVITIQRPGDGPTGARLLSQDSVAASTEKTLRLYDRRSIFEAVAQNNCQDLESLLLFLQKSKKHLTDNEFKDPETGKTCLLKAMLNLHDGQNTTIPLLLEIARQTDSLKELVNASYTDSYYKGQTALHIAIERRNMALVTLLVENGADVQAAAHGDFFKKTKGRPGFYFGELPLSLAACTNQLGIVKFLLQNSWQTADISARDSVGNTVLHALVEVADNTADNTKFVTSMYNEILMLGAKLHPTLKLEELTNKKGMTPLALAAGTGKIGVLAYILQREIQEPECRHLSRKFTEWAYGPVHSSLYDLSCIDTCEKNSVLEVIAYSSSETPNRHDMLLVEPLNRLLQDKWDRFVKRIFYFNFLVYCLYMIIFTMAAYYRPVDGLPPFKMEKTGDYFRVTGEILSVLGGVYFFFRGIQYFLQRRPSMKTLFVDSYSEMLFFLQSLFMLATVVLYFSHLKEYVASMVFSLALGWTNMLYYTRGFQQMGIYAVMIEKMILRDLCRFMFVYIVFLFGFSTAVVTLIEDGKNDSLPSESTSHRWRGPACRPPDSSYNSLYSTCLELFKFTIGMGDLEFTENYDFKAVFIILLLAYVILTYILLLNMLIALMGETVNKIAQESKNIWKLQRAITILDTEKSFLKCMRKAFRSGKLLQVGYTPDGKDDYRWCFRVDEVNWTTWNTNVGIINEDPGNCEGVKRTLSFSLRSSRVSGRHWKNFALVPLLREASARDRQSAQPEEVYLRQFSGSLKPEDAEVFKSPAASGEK
Sequence of DNA repair nuclease/redox regulator APEX1 (Homo sapiens) (P27695 whole entry, looked up): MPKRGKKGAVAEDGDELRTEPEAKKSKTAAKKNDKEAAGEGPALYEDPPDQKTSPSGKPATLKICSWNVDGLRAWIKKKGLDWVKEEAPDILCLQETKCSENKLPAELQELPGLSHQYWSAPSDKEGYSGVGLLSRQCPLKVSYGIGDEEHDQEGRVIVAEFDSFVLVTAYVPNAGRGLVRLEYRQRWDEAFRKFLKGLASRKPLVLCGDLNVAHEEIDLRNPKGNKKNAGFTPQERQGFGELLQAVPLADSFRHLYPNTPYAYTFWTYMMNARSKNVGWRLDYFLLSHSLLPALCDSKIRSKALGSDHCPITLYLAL
Sequence of Thyrotropin receptor (Homo sapiens) (P16473 whole entry, looked up): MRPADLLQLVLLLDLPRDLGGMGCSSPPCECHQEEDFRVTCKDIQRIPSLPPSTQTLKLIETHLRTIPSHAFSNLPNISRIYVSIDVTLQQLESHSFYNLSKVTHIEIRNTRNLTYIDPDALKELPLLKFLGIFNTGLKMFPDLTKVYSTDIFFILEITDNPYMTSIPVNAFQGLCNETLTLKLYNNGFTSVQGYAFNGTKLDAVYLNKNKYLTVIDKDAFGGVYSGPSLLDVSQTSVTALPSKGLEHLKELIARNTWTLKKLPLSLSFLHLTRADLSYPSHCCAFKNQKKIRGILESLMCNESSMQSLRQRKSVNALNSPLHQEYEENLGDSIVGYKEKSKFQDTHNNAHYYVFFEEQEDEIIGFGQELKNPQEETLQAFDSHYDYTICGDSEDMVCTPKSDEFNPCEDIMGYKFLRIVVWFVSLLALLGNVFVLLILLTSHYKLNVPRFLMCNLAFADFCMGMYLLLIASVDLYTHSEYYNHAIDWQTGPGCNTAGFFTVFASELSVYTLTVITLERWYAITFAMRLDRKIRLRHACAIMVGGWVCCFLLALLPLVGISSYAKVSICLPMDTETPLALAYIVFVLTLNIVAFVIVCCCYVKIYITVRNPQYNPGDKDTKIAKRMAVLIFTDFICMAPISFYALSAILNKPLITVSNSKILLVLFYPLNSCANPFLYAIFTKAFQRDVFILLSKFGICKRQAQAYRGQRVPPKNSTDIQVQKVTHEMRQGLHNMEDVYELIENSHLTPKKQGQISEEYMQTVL
Sequence of Thyrotropin-releasing hormone receptor (Homo sapiens) (P34981 whole entry, looked up): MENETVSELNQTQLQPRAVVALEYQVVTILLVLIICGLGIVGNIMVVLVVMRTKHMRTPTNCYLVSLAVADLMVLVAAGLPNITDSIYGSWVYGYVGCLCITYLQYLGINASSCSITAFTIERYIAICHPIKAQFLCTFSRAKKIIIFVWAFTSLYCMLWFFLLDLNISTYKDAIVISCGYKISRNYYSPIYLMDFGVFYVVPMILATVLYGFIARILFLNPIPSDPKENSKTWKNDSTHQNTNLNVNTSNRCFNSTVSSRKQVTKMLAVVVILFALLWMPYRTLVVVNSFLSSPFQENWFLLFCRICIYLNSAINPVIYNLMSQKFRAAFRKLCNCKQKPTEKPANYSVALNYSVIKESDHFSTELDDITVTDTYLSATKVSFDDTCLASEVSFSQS
Sequence of Galactokinase (Homo sapiens) (P51570 whole entry, looked up): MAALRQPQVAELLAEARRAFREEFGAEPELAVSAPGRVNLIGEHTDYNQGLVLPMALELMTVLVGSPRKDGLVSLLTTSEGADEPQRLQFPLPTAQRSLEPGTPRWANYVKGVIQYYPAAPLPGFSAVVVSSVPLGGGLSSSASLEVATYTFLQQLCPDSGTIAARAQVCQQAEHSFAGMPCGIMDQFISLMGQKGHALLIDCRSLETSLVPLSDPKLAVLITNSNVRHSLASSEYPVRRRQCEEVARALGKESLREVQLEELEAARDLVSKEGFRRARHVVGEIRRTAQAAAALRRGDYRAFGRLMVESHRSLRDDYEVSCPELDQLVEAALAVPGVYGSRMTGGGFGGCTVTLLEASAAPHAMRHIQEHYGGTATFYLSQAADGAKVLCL
Sequence of Ferritin light chain (Equus caballus) (P02791 2-175 limits assumed): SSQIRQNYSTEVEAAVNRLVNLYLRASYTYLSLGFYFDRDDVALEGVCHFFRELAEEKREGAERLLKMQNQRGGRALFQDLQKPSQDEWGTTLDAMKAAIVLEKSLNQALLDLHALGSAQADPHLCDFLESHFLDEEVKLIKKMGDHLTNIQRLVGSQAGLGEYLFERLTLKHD
Sequence of Rap guanine nucleotide exchange factor 4 (Homo sapiens) (Q8WZA2 whole entry, looked up): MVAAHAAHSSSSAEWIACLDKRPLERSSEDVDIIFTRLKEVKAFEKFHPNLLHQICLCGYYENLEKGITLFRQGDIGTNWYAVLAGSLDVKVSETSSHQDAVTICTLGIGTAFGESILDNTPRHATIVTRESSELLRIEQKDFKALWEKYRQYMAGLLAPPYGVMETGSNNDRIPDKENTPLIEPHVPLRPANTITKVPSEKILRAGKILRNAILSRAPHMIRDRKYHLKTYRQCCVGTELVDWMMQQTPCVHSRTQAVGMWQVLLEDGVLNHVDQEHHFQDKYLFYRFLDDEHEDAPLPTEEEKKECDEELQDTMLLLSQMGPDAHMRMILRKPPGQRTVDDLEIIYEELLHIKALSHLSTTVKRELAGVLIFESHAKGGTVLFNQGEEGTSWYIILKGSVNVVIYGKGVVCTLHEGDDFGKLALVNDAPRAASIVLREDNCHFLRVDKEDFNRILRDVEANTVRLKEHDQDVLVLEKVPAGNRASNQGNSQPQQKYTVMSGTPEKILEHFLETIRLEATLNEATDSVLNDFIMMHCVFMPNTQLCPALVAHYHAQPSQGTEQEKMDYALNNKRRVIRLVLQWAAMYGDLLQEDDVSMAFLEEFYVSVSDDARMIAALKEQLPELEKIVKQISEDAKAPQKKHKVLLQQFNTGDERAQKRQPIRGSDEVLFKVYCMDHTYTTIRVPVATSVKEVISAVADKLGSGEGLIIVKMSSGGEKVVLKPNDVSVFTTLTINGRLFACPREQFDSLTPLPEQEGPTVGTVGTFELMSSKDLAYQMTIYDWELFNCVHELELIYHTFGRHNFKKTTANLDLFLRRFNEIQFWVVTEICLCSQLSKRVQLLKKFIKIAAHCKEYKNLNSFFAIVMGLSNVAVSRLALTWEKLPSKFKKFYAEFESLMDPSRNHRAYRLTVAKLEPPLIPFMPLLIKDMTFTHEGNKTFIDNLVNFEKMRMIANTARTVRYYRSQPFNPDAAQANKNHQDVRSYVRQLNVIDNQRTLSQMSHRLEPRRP

As to `CN1CCc2c(cc(O)c(O)c2Cl)C(c2cccc(Cl)c2)C1` (configuration not stated), the compound was called inactive in assay [1], in assay [2], in [8], in assay [9], in assay [12] and in assay [13]. The compound was classed as inactive in assay [15]. Besides, the Potency in assay [3] was 5.01 µM (active); in assay [4] it was 3.55 µM (active); in assay [5] it was 11.2 µM (active); in assay [6] it was 5.01 µM (active); in assay [7] it was 8.91 µM (active); in assay [10], 18.5 µM (active). Also, the Potency was 39.8 µM (active) in [11] and 12.6 µM (active) in assay [16]. For the same compound, the activation in [14] is 0.0625%.
Consider `COc1cc2c3cc1Oc1c(OC)c(OC)cc4c1[C@@H](Cc1ccc(O)c(c1)Oc1ccc(cc1)C[C@@H]3N(C)CC2)N(C)CC4`, for which the Potency entry in [17] was “inactive”.
Take `Nc1c2ccccc2nc2ccccc12` (tested in a mixture with another compound): the Potency entry in assay [18] and in assay [19] was “inactive” throughout.
With `C=C[C@](C)(O)CCC1C(=C)CC(OC(C)=O)C2C(C)(C)CCCC12C` (some centres not stated), the Potency result in [18] and in [19] was “inactive” in each case.
As to `COc1ccccc1-c1nc(N(C)C)c2ccccc2n1`, the Potency in assay [17] was 3.16 µM (active).
For the compound `COc1cc(C)c(C(=O)Oc2cc(C)c(C(=O)O)c(O)c2C)c(OC)c1C`, the Potency entry in assay [18] and in assay [19] was “inactive” throughout.
`CC(=O)OC1c2c(ccc3ccc(=O)oc23)OC(C)(C)C1OC(=O)CC(C)C` (configuration not stated): the Potency result in [18] and in assay [19] was “inactive” each time.
Consider `COC(=O)c1c(C)c2c(c(C)c1O)OC(=O)c1c(C)c(Cl)c(O)c(Cl)c1O2`, for which the Potency entry in [18] and in assay [19] was “inactive” in each case.
With `COC(=O)[C@@H]1C2CC3c4[nH]c5cc(OC)ccc5c4CCN3CC2C[C@H](OC(=O)c2cc(OC)c(OC)c(OC)c2)C1OC` (some centres not stated), the Potency entry in [18] and in assay [19] was “inactive” throughout.
As to `COc1ccc2c(c1OC)C(=O)OC2C1c2c(cc3c(c2OC)OCO3)CCN1C` (configuration not stated), the compound was classed as inactive in [1], in assay [2], in [20], in assay [8], in assay [9] and in [12]. Besides, the compound was classed as inactive in assay [13] and in assay [15]. Further, the Potency in assay [4] was 12.6 µM (active); in assay [6] it was 14.1 µM (active). Also, the Potency entry in [5], in assay [11] and in assay [16] was “inactive” each time. Further, in assay [14], the activation is -4.69%.
As to `Nc1ncnc2c1nc(Br)n2C1O[C@H]2COP(=O)(O)O[C@@H]2C1O` (some centres not stated), the outcome in assay [1], in assay [2], in [20], in assay [8], in assay [9] and in assay [12] was inactive. Further, the compound was classed as inactive in assay [13] and in assay [15]. The Potency is 12.6 µM (active) in assay [3], 5.62 µM (active) in assay [6] and 6.31 µM (active) in [7]. Also, the activation in assay [14] was 0.688%. Further, the Potency result in assay [16] is “inactive”.
Turning to `NC(=NCc1ccc(Cl)c(Cl)c1)NC(=O)c1nc(Cl)c(N)nc1N`, the outcome in assay [1], in [2], in assay [20], in assay [8], in [13] and in assay [15] was inactive. The Potency is 0.891 µM (active) in assay [3]; 0.282 µM (active) in [4]; 1.58 µM (active) in assay [5]; 1 µM (active) in [6]; 0.501 µM (active) in [7]; 0.586 µM (active) in assay [10]. Besides, the figures for the Potency in assay [11] and in assay [16] were 50.1 µM (active) and 2 µM (active), respectively. In [14], the activation was 4.94%.
